Assay in all cases: NCI-60 one-dose screen, 48 h (100 = growth as untreated, 0 = no growth, -100 = all killed)
Common to all, as to conditions: 10 µM unless noted

For test [1], the system named is NCI-H23 lung.
In test [2] the test system is NCI-H226 lung.
Test [3] relates to NCI-H322M lung.
Test [4] deals with HOP-62 NSCLC.
For test [5], the system named is NCI-H460 lung.
The subject of test [6] is HOP-92 NSCLC.
Test [7] deals with NCI-H522 lung.
The subject of test [8] is A549/ATCC NSCLC.
The test system of test [9] is 786-0 renal.
In test [10] the test system is COLO 205 colon.

SMILES strings stand for the structures. Compounds without any hit were thinned out: in the full panel of roughly 83,000, 20% have a hit.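 Percent growth is the endpoint: 0 to 100 indicates growth inhibition (40 means 60% inhibition), 0 means no net growth, and negative values indicate cell death.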 A number with no mark means an inactive call. Calls of active or inactive are those of the source. The calls were made as follows: active = growth percent below 10; inactive = the rest.

Data on twelve compounds can be found in PubChem BioAssay (NCI).

Consider `CCC(=O)Oc1cc(/C=C/C(=O)O[C@H]2C[C@H]3CN4CCc5c([nH]c6cc(OC)ccc56)[C@@H]4C[C@@H]3[C@@H](C(=O)OC)[C@@H]2OC)ccc1OC`, for which the growth in test [1] was 86.7%; in test [2] it was 67%; in [3] it was 122%; in test [4], 89%; in [5], 93.5%; in test [6], -1.22% (active). Also, the growth in test [7] was 84%; in test [8], 80.5%; in test [9], 70.3%; in test [10], 69.5%.

With `COc1ccc(NC(=O)c2cc3ccccc3nc2Nc2cc(OC)c(OC)c(OC)c2)cc1`, the growth in test [1] was 59.6%; in [2], 54.5%; in [3], 90.2%; in test [4], 84.1%; in [5] it was 50.3%; in test [6], 54.7%. The growth in test [7] was 57.2%; in test [8] it was 50.4%; in test [9], 58%; in [10], 76.7%.

Consider `CCN(Cc1ccc(CN(CC)C(=O)C(Cl)(Cl)Cl)cc1)C(=O)C(Cl)(Cl)Cl`, for which the growth is 67.6% in test [1]; 83.9% in test [2]; 118% in test [3]; 98.2% in [4]; 86.7% in [5]; 33.1% in test [6]. The growth is 74% in test [7], 79.2% in test [8], 72.6% in [9] and 95.7% in test [10].

For the compound `Cc1cc(Nc2nc(-c3ccncc3)nc3ccccc23)n[nH]1`, the growth in test [1] is 80.2%; in test [2] it was 79.1%; in test [3] it was 75.7%; in test [4] it was 95.1%; in test [5] it was 66.1%; in test [6] it was 54.9%. The growth in [7] is 58.7%; in [8] it was 41.9%; in test [9] it was 48.2%; in [10], 31.7%.

With `Cc1ccc2c(c1)C(C)Cc1c(N(C)C)ncnc1N2C` (stereo not given), the growth is 50.5% in test [1]; 81.8% in test [2]; 81.2% in [3]; 36.4% in [4]; 15.5% in test [5]; 52.4% in [6]. Moreover, the growth in [7] is 4.76% (active); in test [8], 49.3%; in [9], 34.8%; in test [10], 32.4%.

On to `Cc1ccc(C2=NN(c3ccc(S(N)(=O)=O)cc3)C(c3cn(-c4ccccc4)nc3-c3ccccc3)C2)cc1` (stereo not given), for which the growth was 93.8% in test [1]; 97.8% in test [2]; 101% in test [3]; 105% in test [4]; 38.9% in test [5]; 27.7% in test [6]. The growth in test [7] was 75.2%; in [8] it was 65%; in test [9], 109%; in test [10], 101%.

Turning to `COC1=CC(c2ccc[nH]2)=N/C1=C\c1[nH]c(C)c(C(=O)CCCCC(=O)Nc2ccccc2)c1C`, the growth in [1] was 34.4%; in test [2], 44.1%; in [3], 87.3%; in [4] it was 80.7%; in [5] it was -38.8% (active); in test [6], -71.4% (active). Besides, the growth in [7] was -45.3% (active); in test [8], -21.4% (active); in test [9], 93.5%; in test [10] it was 67.1%.

`O=C(CNC1CCCCC1)Nc1ccc(-c2nc3ccccc3s2)cc1`: the growth was 76.2% in [1]; 80.3% in [2]; 91.7% in test [3]; 85.2% in [4]; 91.3% in [5]; 48.8% in test [6]. Moreover, the growth in test [7] is 95.5%; in test [8], 88%; in test [9], 70.6%; in test [10], 95.4%.

As to `COc1cc(Cn2c(-c3nonc3N)nc3ccccc32)ccc1C`, the growth is 25.1% in test [1]; 50.3% in test [2]; 58.8% in test [3]; 30.5% in test [4]; 11% in [5]; 39.8% in test [6]. Moreover, the growth in test [7] was -20% (active); in [8], 24.2%; in test [9], 40.3%; in [10], -9.7% (active).

As for `COc1ccc(/C=C2\Oc3cc(OCCN4CCCC4)ccc3C2=O)c(OC)c1`, the growth in test [1] is 88.5%; in test [2] it was 97.8%; in [3] it was 101%; in test [4] it was 84.3%; in test [5], 93.9%; in test [6] it was 79.7%. In addition, the growth in test [7] is 104%; in test [8] it was 99.4%; in test [9], 88.2%; in test [10], 92.8%.

Regarding `CCC1=C[C@@H]2CN(C1)Cc1c([nH]c3ccccc13)[C@@](C(=O)OC)(c1cc3c(cc1OC)N(C=O)[C@H]1[C@@](O)(C(=O)OC)[C@H](OC(C)=O)[C@]4(CC)[C@@H]5C[C@@H]5CN5CC[C@]31[C@@H]54)C2`, the growth in [1] is 15.7%; in [2] it was 35.4%; in test [3], 48.8%; in [4] it was 34%; in test [5], 6.63% (active); in [6] it was -16.4% (active). The growth in [7] is -0.697% (active); in test [8] it was 11%; in [9], 25.8%; in test [10] it was -78.5% (active).

Take `CCOc1ccc(/C=C/C=N/NC(N)=S)cc1`: the growth in test [1] was 78.7%; in test [2], 119%; in test [3], 91.7%; in test [4], 106%; in [5], 96%; in [6] it was 89.3%. The growth in test [7] is 37.3%; in [8] it was 86.1%; in test [9], 56%; in test [10], 84.5%.
